# Measurements published in ChEMBL document CHEMBL4513216, “Probing the Open Global Health Chemical Diversity Library for Multistage-Active Starting Points for Next-Generation Antimalarials” (ACS Infect Dis, 2020).
# The campaign covered roughly 69,000 compounds. About 8,600 (12%) showed an effect of 50% or more. The full list was thinned out, with strong results kept by preference.
# Test system: Plasmodium berghei
# Assay: Screen against P. berghei liver stage (PbLuc), transformed with Luciferase, at 10uM
# Assay type: functional, HepG2
# Settings: tested at 10 uM
row,Structure (SMILES),INHIBITION
1,CCCc1n[nH]c(C2CN(CCc3cccs3)CCO2)n1 (stereo not given),-23.9%
2,O=C(Cn1cccn1)NCC1CCN(Cc2cc3ccccc3[nH]2)C1 (stereo not given),9.79%
3,COc1coc(CN2CCCC(CCc3ccc(F)c(F)c3)C2)cc1=O (stereo not given),63.6%
4,CCS(=O)(=O)N(C)C1CCN(C(=O)c2ccc(C)c(C)c2)CC1,27.7%
5,CCCOc1ccccc1C(N)CC(C)C (stereo not given),80.9%
6,O=C(Cc1ccsc1)N1CCC(c2ccncc2)CC1,45.2%
7,Oc1coc2cc(OC[C@@H]3CCCN4CCCC[C@H]34)ccc12,56.2%
8,Cc1nccn1C1CCCN(C(=O)c2ccc3cc[nH]c3c2)C1 (stereo not given),4.52%
9,CN1CCc2c(C#N)c(NCc3cccnc3)n3cnnc3c2C1,53.2%
10,Cc1cc(C(=O)N2CCC[C@]3(C[C@@H](OCC4CC4)CO3)C2)no1,21.8%
11,CCN(C)c1ncnc2c1CCN(c1ccc(C)nn1)CC2,39.4%
12,CC(C)(C)c1coc([C@@H]2COCCN2Cc2ncc[nH]2)n1,20.9%
13,Cc1cccc(C(=O)N2CCN(S(C)(=O)=O)[C@@H](C)C2)c1Cl,22.6%
14,NC(=O)c1cccc(OCC(=O)N2CCCC(n3ccnc3)C2)c1 (stereo not given),36.1%
15,CCn1cc(NC(=O)C2CCN(CC(=O)NC3CCCC3)CC2)cn1,-10.6%
16,COCCNC(=O)c1cc(S(=O)(=O)N2CCCCC2)cs1,-4.86%
17,O=C(NCc1nncn1C1CCCCC1)C1CNCCO1 (stereo not given),33.4%
18,COC[C@H]1CCC[C@H]1Nc1ncnc2c1CCNCC2,-6.94%
19,Cn1cc(-c2nc(CN3CCN(CCO)CC3)cs2)cn1,-0.847%
20,CC1CCN(C(=O)CSCCN2CCOCC2)CC1,85.6%
21,COc1ccc(CN2CCO[C@H]3[C@H](Oc4ccccn4)CC[C@@H]32)cc1,41.2%
22,O=C(NC[C@]12COC[C@H]1CN(Cc1cccnc1)C2)c1ccno1,29%
23,CN1CCN(C(=O)c2cc(-c3cccs3)cs2)CC1,-11.4%
24,CC(NC(=O)CNc1cc2c(cc1Cl)NC(=O)CO2)c1ccco1 (stereo not given),17.1%
25,Cc1ccc2cnn(CCC(=O)Nc3c(C)nn(C)c3C)c2c1,-8.19%
26,Cc1c(S(=O)(=O)NC2CC2)cc2c(C)cc(=O)n3c2c1CCC3,-17.1%
27,Cc1ccc(C)c(S(=O)(=O)NC(=O)c2ccc(C)[nH]c2=O)c1,52.3%
28,Cc1cnccc1CN(C)C1CCN(c2ncnc3[nH]cnc23)CC1,48.9%
29,CCCN1CCc2nc(N3CCOCC3)nc(NC(C)C)c2C1,69.3%
30,CCNc1ncc(C(=O)N(C)Cc2nc3ccccc3n2C)cn1,16.2%
